Screening results deposited in PubChem BioAssay by National Center for Advancing Translational Sciences (NCATS).
Rows were chosen to be rich in hits. Some 1.9% of all compounds tested hit in one or more screens of this group.
IMPase Li inh – cell-permeable IMPase inhibitors with lithium potentiation; CHO-M1 cells, IP1 TR-FRET (IP-One), carbachol + lithium; Potency, µM (top dose mostly 59.4 µM), for inactives: top-dose activity, negative = IMPase inhibition, actives largely listed as inhibitors; 210,000 tested, 0.35% active; AID 1457;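 also: IP1 builds up when IMPase is blocked and the TR-FRET signal falls; plate controls were basal vehicle for no effect and high inhibitor control for full effect; nearly all actives have a fitted effect of over 50% in size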
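Readout is a homogeneous TR-FRET IP1 immunoassay (Ex 320, Em 665 and 620), where raised cytosolic IP1 lowers signal. Cells were CHO-M1 treated 30 min at 37C with test compounds plus a little lithium; AC50 values came from Hill-equation fitting.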
HTT cytoprotect – cytoprotection in Huntington HTT-Q103 PC12 cell model; Potency, µM (titrated, usually from 56.4 µM), without a hit: cytoprotection (ATP increase), usual class: activators; PC12 HTT-Q103 induced, cytoprotection, ATP luminescence, 40 h; 230,000 tested, 0.14% active; also: % of control where 0% means no effect; nearly all actives have a fitted effect of over 45% in size
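PC12 cells with ecdysone-inducible HTT exon 1 Q103-GFP, induced with 100 nM tebufenozide and co-treated with library compounds in a dose series (1536-well, 1500 cells/well). Cytoprotection read as ATP content by ATPlite luminescence.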
HTT aggregate – reduces HttQ103-GFP aggregates in PC12 cells. PC12 HttQ103-GFP aggregates, Acumen cytometry, 40 h. Potency, µM (doses to about 46.1 µM), for the others: at the highest dose activity change, negative = inhibition, usual class: inhibitors. 220,000 tested, 1.1% active. AID 1688; also: % is scaled to controls: 0 for no effect and ±100 for the full control effect; nearly all actives have a fitted effect of over 60% in size
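Read-out: GFP aggregate count by laser scanning cytometer (488 nm excitation, 500-530 nm emission, 1–25 µm objects >6 SD above background). Cells: PC12, inducible HTTex1-Q103-GFP, 100 nM tebufenozide; compounds titrated.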
ERK EGF inh – blocks ERK signaling stimulated by EGF; 130,000 tested, 0.41% active; HEK293-V1b, EGF-stimulated phospho-ERK AlphaScreen; Potency, µM (highest dose often 11.5 µM), inactives show at the top dose activity change, negative = inhibition, hits mostly inhibitors; AID 1454;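 also: plate controls were stimulated vehicle wells for no effect and unstimulated vehicle basal for full effect; nearly all actives have a fitted effect of over 55% in size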
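HEK293 cells stably expressing V1b receptor, serum-reduced (1% FBS) overnight, got compound for 30 min at 37C, then 25 nM EGF for 5 min. Lysate phospho-ERK read by AlphaScreen SureFire; AC50 from Hill fits.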
NPSR antagonist – blocks cAMP signaling of the human neuropeptide S receptor; Q6W5P4; CHO-NPSR cells, cAMP TR-FRET, antagonist mode; Potency, µM (highest dose often 38.3 µM), inactives show at the highest dose activity change, negative = inhibition, hits mostly inhibitors; 220,000 tested, 1% active; also: % is scaled to controls: 0 for no effect and ±100 for the full control effect; nearly all actives have a fitted effect of over 50% in size
Target sequence (Q6W5P4 whole entry, looked up): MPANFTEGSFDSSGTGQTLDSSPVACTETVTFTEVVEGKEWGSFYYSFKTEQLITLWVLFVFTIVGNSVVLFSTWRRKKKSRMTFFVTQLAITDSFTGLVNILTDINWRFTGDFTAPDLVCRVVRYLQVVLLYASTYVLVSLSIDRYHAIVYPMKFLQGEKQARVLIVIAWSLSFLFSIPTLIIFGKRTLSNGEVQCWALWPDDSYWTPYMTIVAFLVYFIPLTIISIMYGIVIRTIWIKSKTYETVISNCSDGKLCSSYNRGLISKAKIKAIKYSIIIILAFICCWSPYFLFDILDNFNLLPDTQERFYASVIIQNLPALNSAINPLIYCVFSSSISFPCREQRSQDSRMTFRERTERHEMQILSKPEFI
Active calls of the source: *; ? = inconclusive; nt = not tested or not shown; [ ] = remark or other dose. Calls follow the shape of the dose curve; as a rule, active = well fitted curve in the direction sought with a large enough effect; inconclusive = small, poorly fitted or top-dose-only effect, or another doubt; inactive = no such curve, though single readings can be large; an effect the other way counts as inactive or inconclusive. Potency is read from the fitted curve at half-maximal effect.

SMILES	IMPase Li inh	HTT cytoprotect	HTT aggregate	ERK EGF inh	NPSR antagonist
COc1ccc2[nH]c(=O)c(CN(C)C(=O)C3CCCCC3)cc2c1	28µM*	-20%[0.074 µM]	7%	nt	11%[46.1 µM]
Cc1csc2ncnc(N3CCN(C(=O)Nc4ccc(OC(F)(F)F)cc4)CC3)c12	nt	9%[10 µM]	6%[9.22 µM]	28µM*	-42%
CC(=O)/C(=N/Nc1ccccc1[N+](=O)[O-])N1CCCc2ccccc21	nt	nt	11µM*	13µM*	7%[7.67 µM]
COc1ccc(C2C(=O)c3ccccc3C2=O)cc1OC	44%	-33%	7%	-1%	13µM*
COc1ccc(-c2nnn(CC(=O)N(CCCN3CCOCC3)C(C(=O)NC3CCCC3)c3ccco3)n2)cc1 (centres undefined)	1%	-16%[10 µM]	-14%[9.22 µM]	-8%	58%
COc1ccc(OC)c(NC(=O)c2cc3n(n2)C(C(F)(F)F)CC(c2ccc4c(c2)OCO4)N3)c1 (centres undefined)	7%[38.3 µM]	-36%	6%	?	-13%[46.1 µM]
COC(=O)C1=C(C(=O)OC)[C@@H]2N(C)c3ccc(OC)cc3[C@@]23C[C@@H](C(=O)OC)N(S(=O)(=O)c2ccc4c(c2)OCCN4C)C3=N1	10%	-10%[10 µM]	nt	nt	nt
CCCCC(C=O)CC (centres undefined)	7%	1%	nt	nt	nt
CC(=O)c1sc(NC(=O)CCOc2ccccc2)nc1C	-1%	-56%	-1%	-12%	-21%
Cc1ccc(Cn2cccc2/C=C2/C(=N)N3C=CSC3=NC2=O)cc1	-6%	?	6%	3%	-23%
CC1(O)CC2C(CC1O)C2(C)C (centres undefined)	11%	nt	nt	21%	nt
CCCS(=O)(=O)N1CCC(C(=O)NCCCN(CC)c2cccc(C)c2)CC1	-2%	nt	32µM*	nt	-7%[46.1 µM]
CCn1cc(C(=O)NCc2ccco2)c(=O)c2cc(S(=O)(=O)N3CCCCCC3)ccc21	9%[38.3 µM]	-95%[10 µM]	13µM*	nt	?
C=CCn1c(COc2ccccc2)nnc1SCC(=O)N/N=C/c1cc(Cl)ccc1O	-15%[38.3 µM]	-36%	7.9µM*	nt	5%[46.1 µM]
O=S(=O)(/C(=C/c1ccc(C(F)(F)F)cc1)c1nc2ccccc2[nH]1)c1ccccc1	16%	2%[1.9 µM]	?	-11%	6.3µM*
N#CC(C#N)=C1C=C2C=C(N3CCCCC3)CCC2CC1 (centres undefined)	31%	nt	10µM*	5%	-32%
CCN1C(C)=C(C(=O)OC)C(c2ccccc2)N2C(=O)[C@@]3(C(=O)OC)O[C@@]12C1C(=O)CCCC13 (some centres undefined)	nt	1%[10 µM]	nt	nt	nt
CCN(CC)CCCn1c(-c2ccccc2)nc2c(N3CCOCC3)nc(C)nc21	0%	?	nt	-4%	nt
CC(C)C[C@H]1COC(c2ccc(Br)cc2)=N1	11%	14%	nt	nt	nt
Cc1ccc2nc(C3CCN(S(=O)(=O)c4ccc5ccccc5c4)CC3)[nH]c2c1	-1%[38.3 µM]	-77%	18µM*	nt	-30%[46.1 µM]
CCCc1ccc(-c2cc(C(=O)NC3=NCCS3)c3ccccc3n2)cc1	nt	-28%[10 µM]	4µM*	nt	?
O=C(CCCCCn1c(=S)[nH]c2ccc(N3CCOCC3)cc2c1=O)NCc1ccc(Cl)cc1	11µM*	7%[10 µM]	14%[9.22 µM]	4%	10µM*
CCn1cc(C(=O)NCc2ccco2)c(=O)c2cc(S(=O)(=O)N3CCC(C)CC3)ccc21	16%[38.3 µM]	-62%[0.074 µM]	?	nt	?
Cc1cc(=O)[nH]c(Nc2cccc(C(F)(F)F)c2)n1	-6%[38.3 µM]	11%	11µM*	nt	5%[7.67 µM]
N#CCCN1CCCc2cc(N=Nc3ccc(C(F)(F)F)cc3)ccc21	nt	-9%[10 µM]	-29%[9.22 µM]	22µM*	?
Cc1nn(-c2ccc(Cl)cc2)c2sc(C(=O)c3c(N)n(C)c(=O)n(C)c3=O)cc12	13µM*	-16%	-7%	nt	9%[46.1 µM]
Cc1ccc(S(=O)(=O)O/N=C2\CCCc3ccccc32)cc1	47%[38.3 µM]	10%	-18%	nt	-5%[46.1 µM]
CSc1nc(Oc2ccc3ccccc3c2)c2ccccc2n1	49%[38.3 µM]	-24%[10 µM]	10µM*	nt	-11%[46.1 µM]
